# Screening data: PubChem, National Center for Advancing Translational Sciences (NCATS)
# An excerpt weighted towards active compounds, which were near 21% of everything screened.
# TDP1 cell CPT: DT40-hTDP1 cell growth loss with CPT | chicken DT40 Tdp1-/-;hTDP1 cells + 20 nM CPT, ATP luminescence, 48 h | Potency, µM (top dose mostly 46.2 µM), for the others: at the highest dose activity change, negative = growth inhibition, most hits filed as inhibitors | actives 12% (n = 420,000) | AID 686979; further: potency means the concentration at half of the fitted maximal effect; nearly all actives have a fitted effect of over 55% in size
#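 Chicken DT40 Tdp1-/- cells complemented with human TDP1, 400 cells/well, exposed to compounds plus 20 nM camptothecin for at least 48 h at 37 C; viability read as ATP content by CellTiter-Glo luminescence.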
# RORgamma inh: ROR gamma (mouse) transcription inhibition | AID 2551 | P51450 | Drosophila S2 Gal4-RORgamma UAS-luciferase reporter, 20 h | Potency, µM (titrated, usually from 53.6 µM), without a hit: at the highest dose activity change, negative = inhibition, usual class: inhibitors | actives 5.4% (n = 310,000); further: potency means the concentration at half of the fitted maximal effect; nearly all actives have a fitted effect of over 60% in size
# Target sequence (P51450 whole entry, looked up, the tested form may be a part): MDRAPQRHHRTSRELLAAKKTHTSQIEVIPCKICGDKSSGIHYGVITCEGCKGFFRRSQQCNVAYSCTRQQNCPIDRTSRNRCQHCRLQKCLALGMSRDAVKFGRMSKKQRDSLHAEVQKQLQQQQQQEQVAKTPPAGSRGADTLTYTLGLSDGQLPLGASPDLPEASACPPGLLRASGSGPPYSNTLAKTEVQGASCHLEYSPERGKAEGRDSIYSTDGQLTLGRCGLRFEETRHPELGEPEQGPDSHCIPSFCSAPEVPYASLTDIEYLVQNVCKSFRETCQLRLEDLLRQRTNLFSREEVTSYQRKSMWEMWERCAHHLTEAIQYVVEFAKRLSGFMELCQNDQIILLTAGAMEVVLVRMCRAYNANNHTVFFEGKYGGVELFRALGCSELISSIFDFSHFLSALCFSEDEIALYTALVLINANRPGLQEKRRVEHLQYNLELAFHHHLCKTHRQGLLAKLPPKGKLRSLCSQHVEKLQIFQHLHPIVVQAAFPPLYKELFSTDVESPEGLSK
#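 Using a luciferase readout, inhibitors were identified by reduced reporter activity in Drosophila cells coexpressing a copper-inducible Gal4–ROR gamma fusion and UAS-driven Photinus luciferase, incubated 20 hr after 700 uM copper sulfate.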
# TDP1 cell noCPT: qHTS for Inhibitors of human tyrosyl-DNA phosphodiesterase 1 (TDP1): qHTS in cells in absence of CPT | DT40 Tdp1-/- hTDP1 cells, no CPT, ATP luminescence, 48 h | Potency, µM (series often up to 46.2 µM), for inactives: at the top dose activity change, negative = growth inhibition, usual class: inhibitors | actives 15% (n = 420,000) | AID 686978, 2013; further: potency means the concentration at half of the fitted maximal effect; nearly all actives have a fitted effect of over 55% in size
#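 Stably hTDP1-transfected Tdp1-null chicken DT40 cells were treated with library compounds minus camptothecin and grown for at least 48 hr at 37 °C, after which cellular ATP was quantified by luminescence.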
# ELG1 repair inh: blocks ELG1-dependent DNA repair in HEK293T cells | HEK293T ELG1-luciferase reporter, luminescence, 16 h; DNA damage induced by 5-fluorouridine | actives 2.3% (n = 330,000) | Potency, µM (titrated, usually from 46.1 µM), for the others: at the top dose activity change, negative = inhibition, hits mostly inhibitors; further: potency means the concentration at half of the fitted maximal effect; nearly all actives have a fitted effect of over 55% in size
#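 Overnight (16 hr) co-exposure of 2,000 cells/well to 5-fluorouridine and compound at 37 °C preceded detection. Luciferase was quantified via ONE-Glo luminescence; loss of signal denotes inhibition.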
# Gal4-VP16 FLuc: Gal4-VP16 reporter inhibition counter-screen. Drosophila S2 Gal4-VP16 UAS-luciferase, luminescence, 20 h. Potency, µM (series often up to 53.6 µM), for inactives: at the top dose activity, negative = inhibition, most hits filed as inhibitors. actives 3.5% (n = 310,000). AID 2546;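 further: Gal4-VP16 expression switched on by copper sulfate through the metallothionein promoter; potency means the concentration at half of the fitted maximal effect; nearly all actives have a fitted effect of over 50% in size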
# IL-1B inflam inh: inflammasome signaling inhibition, IL-1 beta readout. THP-1 LPS/ATP IL-1B secretion, AlphaLISA, 16 h; hits give low values. activity change, % at 57.5 µM. actives 4.7% (n = 360,000); in the data active means activity change below about -50%; inconclusive means mostly about -30% to -49%
#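 Secreted IL-1B measured by AlphaLISA bead assay after 16 h compound exposure of THP-1 cells; compounds (final up to 57.5 uM) added 1 h before LPS (250 ng/mL) and ATP (1.25 mM) stimulation; lower signal means less secretion.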
# Numbers without * were called inactive; ? = inconclusive; nt = no result given; [ ] = another dose, or the depositor's remark. Unless noted, the call rests on the fitted dose curve; in most records, active means well fitted curve in the direction sought with a large enough effect; inconclusive means small, poorly fitted or top-dose-only effect, or another doubt; inactive means no such curve, though single readings can be large; an effect the other way counts as inactive or inconclusive. On the % scale 0 is the no-effect control and ±100 the full control effect.
SMILES,TDP1 cell CPT,RORgamma inh,TDP1 cell noCPT,ELG1 repair inh,Gal4-VP16 FLuc,IL-1B inflam inh
O=C(Oc1ccc(N(Cc2cccs2)C2=NS(=O)(=O)c3ccccc32)cc1)c1ccccc1,?,0.5%,23.1µM*,-1.7%,-3.8%,6.6
CCCNC(=O)c1nnsc1S(=O)c1ccc(Cl)cc1 (stereo not drawn),0.411µM*,1.12µM*,0.517µM*,26.1%,3.98µM*,-102.4*
O=C(Cc1ccc(S(=O)(=O)N2CCOCC2)s1)Nc1ccccc1Br,-4.2%,21.7%,-5.3%,-8.1%,17.4%,10.9
O=C(CSc1ccc(F)cc1)NCC1(N2CCOCC2)CCCCC1,-5.4%,nt,?,-0.5%,nt,-10.1
COc1ccc(-c2cc(C(=O)NCCCn3ccnc3)c3ccccc3n2)c(OC)c1,2.0%,1.1%,-23.8%,-8.1%,-2.8%,-4.4
C[C@H]1CCCCO[C@H](CN(C)C(=O)C2CCCCC2)[C@@H](C)CN([C@@H](C)CO)C(=O)c2cc(NC(=O)NC3CCCCC3)ccc2O1,20.6µM*,nt,20.6µM*,nt,nt,-25.2
Cc1ccc(/C=N/n2c(COc3ccccc3)n[nH]c2=S)s1,-7.3%,-6.5%,-8.1%,-0.8%,-2.0%,46.9
Oc1c(C=C2N=c3ccccc3=N2)sc(=S)n1-c1ccc2ccccc2c1,20.6µM*,10.4%,-22.5%,?,?,47.5
CC(=O)N1CCc2c(sc3c2c(=O)n(-c2ccccc2)c(=O)n3Cc2cccc(C(F)(F)F)c2)C1,16.4µM*,nt,18.4µM*,nt,nt,nt
COc1cccc(CNC(=O)c2ccc(Cl)c(S(=O)(=O)N3CCOCC3)c2)c1,-12.3%,nt,4.11µM*,-28.5%,nt,-7.8
C[C@H]1C(=O)N(S(=O)(=O)c2ccc([N+](=O)[O-])cc2)[C@H]1c1ccc(F)cc1,nt,-2.2%,nt,nt,0.7%,nt
CCCSc1nnc(-c2cccc(S(=O)(=O)N(C)C)c2)n1-c1cc(OC)ccc1OC,11.2µM*,2.9%,11.2µM*,-17.6%,2.2%,5.1
CC1=C(c2ccc(C(C)C)cc2)S(=O)(=O)N=C1N1CCC(C(=O)NCCc2ccco2)CC1,23.1µM*,nt,?,nt,nt,nt
COc1ccc(OC)c(/C=C/C(=O)Nc2ccc(C(=O)OCCC(C)C)cc2)c1,18.4µM*,nt,18.4µM*,nt,nt,nt
Cc1cccc2cc(CN(Cc3ccco3)C(c3nnnn3CCc3ccccc3)C(C)C)c(=O)[nH]c12 (stereo not drawn),?,?,14.6µM*,9.2µM*,2.3%,0.0
CCCNC(=O)c1cc(C2CCCCN2C(=O)c2ccc(C#N)cc2)on1 (stereo not drawn),4.2%,nt,-5.2%,nt,nt,-10.0
Cc1cccc(-n2c(SCc3cc(=O)n4ccsc4n3)nc3ccccc3c2=O)c1,?,?,14.6µM*,0.4%,4.0%,-2.8
O=C(NCc1ccccc1Cl)[C@H]1CCCN1C(=O)[C@H]1CCCN1C(=O)c1cccs1,-14.9%,nt,-5.7%,nt,nt,-8.1
CC1CCCC(NC(=O)Cn2c(Cl)nc3c2c(=O)n(C)c(=O)n3C)C1C (stereo not drawn),?,nt,20.6µM*,?,nt,31.0
CCn1c2ccccc2c2cc(NC(C)=O)ccc21,14.6%,-2.4%,1.3%,-1.5%,7.4%,11.4
CC(=O)Nc1ccc(OCCC[n+]2ccccc2)cc1,-3.1%,3.7%,22.2%,-18.2%,3.0%,0.0
CCCCC(=O)N(C)c1c(C)nc2ccc(C(=O)N3CCN(S(=O)(=O)CC)CC3)cn12,10.7%,nt,-0.5%,nt,nt,26.9
Cc1ccc2c(c1)c1c3n2CCN(CC(O)CNC(C)C)C3CCC1 (stereo not drawn),?,20.1%,?,1.5%,0.8%,-56.7*
Cc1nn(Cc2c(F)c(F)c(F)c(F)c2F)c(C)c1NC(=O)c1ccc(COc2ccc(F)cc2)o1,16.4µM*,?,20.6µM*,?,-25.4%,?
S=c1[nH]nc(COc2ccccc2)n1/N=C/c1ccc(Cl)cc1,32.8%,?,-19.3%,-9.7%,-15.9%,54.1
SMILES,TDP1 cell CPT,RORgamma inh,TDP1 cell noCPT,ELG1 repair inh,Gal4-VP16 FLuc,IL-1B inflam inh
COc1ccc(Br)cc1S(=O)(=O)NNC(=O)c1c(C)nc2ccccn12,-3.2%,39.7%,?,-14.1%,-3.8%,39.2
COc1cc(C2NC(=O)NC(c3ccccc3)=C2C(C)=O)c(Cl)cc1OCC(=O)O (stereo not drawn),12.5%,-0.9%,-12.0%,2.4%,-8.6%,20.9
Cc1ccc(OCCOCCNC(C)C)c(Br)c1,-26.6%,-34.3%,-23.4%,4.1%,-17.0%,-58.2*
CC(=O)Nc1ccc(NC(=O)CCc2c(C)nc3c(c(C)nn3-c3ccccc3)c2C)cc1,-16.4%,nt,-23.8%,nt,nt,nt
COc1ccc(-c2nc3ccc(C4=NNC(=O)CC4C)cc3[nH]2)cc1 (stereo not drawn),?,nt,13.3µM*,nt,nt,nt
O=C(C1CCCN(S(=O)(=O)c2cccc3nsnc23)C1)N1CCCCCC1 (stereo not drawn),-24.5%,4.4%,?,-21.0%,-13.5%,10.9
O=[N+]([O-])c1cccc(-c2cn3nc(-c4ccccc4)c(-c4ccccc4)nc3n2)c1,?,30.2%,?,-1.7%,20.5%,0.0
COc1ccc2c(c1)O[C@@H](c1cccc(C(F)(F)F)c1)[C@H](OC(=O)NCCOc1ccccc1)C2=O,nt,12.8%,nt,nt,-10.8%,nt
CCOC(=O)C1=CN(Cc2cccc(-c3ccc(Cl)nc3)c2)S(=O)(=O)N(C)C1C (stereo not drawn),23.1µM*,nt,20.6µM*,?,nt,?
CC(=O)Nc1cccc(C(=O)NC2CCCc3c2cnn3-c2ccccc2F)c1 (stereo not drawn),-1.6%,4.2%,-0.4%,-4.4%,-0.5%,38.0
O=[N+]([O-])c1nn(-c2ccc(Cl)cc2)n(O)c1=NCc1ccccc1Cl,-17.8%,-7.0%,?,?,-18.3%,-3.7
CSCCC(c1nc2ccccc2[nH]1)n1c(-c2cc(C(F)(F)F)cc(C(F)(F)F)c2)nc2ccccc21 (stereo not drawn),?,nt,16.4µM*,nt,nt,-21.3
Cc1cccn2c(=O)cc(COc3ccc(NC(=O)COc4ccc(F)cc4)cc3)nc12,?,nt,-20.6%,nt,nt,nt
O=S(CC(O)c1ccccc1)c1ccccc1 (stereo not drawn),?,nt,16.4µM*,nt,nt,5.8
Cn1ccnc1SCC(=O)Nc1cccc2ccccc12,-27.2%,-1.0%,-5.0%,?,7.0%,5.7
CC(c1ccc(F)cc1)n1c(-c2ccc3ccccc3n2)n[nH]c1=S (stereo not drawn),6.7%,0.891µM*,1.9%,18.2%,3.55µM*,19.8
